What all share (test): DAPPL (digital affinity profiling via proximity ligation, sequencing); 10 mM Tris-HCl pH 7.5, 50 mM NaCl, 1 mM DTT, 4% glycerol, room temperature, 30 min; GST-TFs on glutathione beads, 16-mer random dsDNA library, 0.1% formaldehyde crosslink after washing; high values mean tight binding
What all share (conditions): protein: recombinant; tags: N-terminal GST; dsDNA, one strand shown

For one assay, the target named is T1, FLI1 (Homo sapiens, UniProt Q01543 1-452).
T1 sequence: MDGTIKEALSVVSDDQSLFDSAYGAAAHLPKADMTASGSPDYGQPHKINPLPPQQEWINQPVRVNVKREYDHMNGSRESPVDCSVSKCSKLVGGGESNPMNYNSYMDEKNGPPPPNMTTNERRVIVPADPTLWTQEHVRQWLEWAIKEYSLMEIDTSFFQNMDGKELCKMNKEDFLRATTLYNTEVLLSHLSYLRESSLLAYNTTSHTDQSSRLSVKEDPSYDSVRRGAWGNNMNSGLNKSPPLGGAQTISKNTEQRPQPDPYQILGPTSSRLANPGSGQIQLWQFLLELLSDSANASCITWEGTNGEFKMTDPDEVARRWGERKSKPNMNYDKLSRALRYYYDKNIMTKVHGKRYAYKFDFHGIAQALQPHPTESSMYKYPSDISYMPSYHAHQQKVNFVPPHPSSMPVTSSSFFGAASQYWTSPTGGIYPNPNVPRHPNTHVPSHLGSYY
The method in brief: (§1)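 Yeast served to express human transcription factors as GST fusions, which were then captured on glutathione beads and labelled with DNA barcodes. Pooled with a tag-only sample, they were incubated with 200 nmole of a 16-mer random double-stranded DNA library for 30 min at room temperature in Tris/NaCl/DTT/glycerol buffer, washed, crosslinked with 0.1% formaldehyde, ligated by proximity, amplified by PCR and sequenced. Dividing each hexamer's read frequency for a factor by its frequency for the tag-only sample gives the binding signal.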

A further assay deals with T2, ELK1 (Homo sapiens, UniProt P19419 1-428).
T2 sequence: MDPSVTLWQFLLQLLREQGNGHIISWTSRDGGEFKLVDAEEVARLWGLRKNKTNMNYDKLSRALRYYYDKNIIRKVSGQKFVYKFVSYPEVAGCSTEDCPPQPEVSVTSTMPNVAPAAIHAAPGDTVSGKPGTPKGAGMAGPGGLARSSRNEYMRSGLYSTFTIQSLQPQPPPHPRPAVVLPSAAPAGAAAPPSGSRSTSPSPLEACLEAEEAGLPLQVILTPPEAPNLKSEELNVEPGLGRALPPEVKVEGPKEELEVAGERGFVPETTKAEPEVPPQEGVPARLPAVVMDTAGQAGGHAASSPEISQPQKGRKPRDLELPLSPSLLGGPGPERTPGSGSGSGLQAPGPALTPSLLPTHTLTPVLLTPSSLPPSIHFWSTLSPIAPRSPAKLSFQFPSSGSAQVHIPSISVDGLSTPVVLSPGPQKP
The method in brief: as §1

The next assay concerns the target T3, GABPA (Homo sapiens, UniProt Q06546 1-454).
T3 sequence: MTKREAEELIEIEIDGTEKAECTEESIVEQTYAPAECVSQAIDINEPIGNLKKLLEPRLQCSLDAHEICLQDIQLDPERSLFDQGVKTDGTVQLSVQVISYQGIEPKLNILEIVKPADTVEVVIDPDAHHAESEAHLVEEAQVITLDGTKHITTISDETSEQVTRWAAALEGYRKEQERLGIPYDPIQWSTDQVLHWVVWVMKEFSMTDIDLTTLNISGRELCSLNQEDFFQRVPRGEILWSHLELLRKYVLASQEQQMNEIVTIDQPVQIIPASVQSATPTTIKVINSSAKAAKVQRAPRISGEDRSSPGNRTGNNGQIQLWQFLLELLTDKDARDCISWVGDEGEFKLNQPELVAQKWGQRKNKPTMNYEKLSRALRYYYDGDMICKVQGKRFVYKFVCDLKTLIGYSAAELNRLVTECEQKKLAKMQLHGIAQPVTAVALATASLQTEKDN
The method in brief: as §1

Another assay deals with T4, ERG (Homo sapiens, UniProt P11308 1-479).
T4 sequence: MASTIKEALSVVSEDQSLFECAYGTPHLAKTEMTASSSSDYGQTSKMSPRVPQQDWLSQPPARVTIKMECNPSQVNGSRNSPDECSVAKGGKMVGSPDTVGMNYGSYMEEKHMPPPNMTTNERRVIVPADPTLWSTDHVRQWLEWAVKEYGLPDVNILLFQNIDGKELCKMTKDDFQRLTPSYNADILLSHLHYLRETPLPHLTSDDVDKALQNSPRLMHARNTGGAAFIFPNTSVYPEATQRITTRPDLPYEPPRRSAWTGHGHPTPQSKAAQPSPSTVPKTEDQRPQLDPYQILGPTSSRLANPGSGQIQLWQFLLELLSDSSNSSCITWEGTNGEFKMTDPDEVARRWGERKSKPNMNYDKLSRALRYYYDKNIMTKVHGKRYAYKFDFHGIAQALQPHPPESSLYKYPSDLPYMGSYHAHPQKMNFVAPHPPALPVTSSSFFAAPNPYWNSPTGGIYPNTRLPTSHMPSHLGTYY
The method in brief:
as §1

A further assay addresses ELF1 (Homo sapiens, UniProt P32519 1-619). The method in brief:
as §1

A further assay addresses T5, EHF (Homo sapiens, UniProt Q9NZC4 1-300).
T5 sequence: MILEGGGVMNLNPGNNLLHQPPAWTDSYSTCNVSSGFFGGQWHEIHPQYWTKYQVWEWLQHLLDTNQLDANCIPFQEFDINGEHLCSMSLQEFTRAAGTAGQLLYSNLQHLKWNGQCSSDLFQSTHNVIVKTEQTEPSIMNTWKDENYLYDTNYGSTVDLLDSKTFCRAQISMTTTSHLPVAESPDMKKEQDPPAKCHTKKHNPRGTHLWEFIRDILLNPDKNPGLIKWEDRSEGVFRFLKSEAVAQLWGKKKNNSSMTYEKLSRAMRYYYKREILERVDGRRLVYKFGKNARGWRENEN
The method, boiled down: as §1

For the next assay, the target named is SPI1 (Homo sapiens, UniProt P17947 1-270). The method in brief: as §1
In another assay the target is SPIB (Homo sapiens, UniProt Q01892 1-262). The method in brief:
as §1

In the next assay the target is T6, ELK3 (Homo sapiens, UniProt P41970 1-407).
T6 sequence: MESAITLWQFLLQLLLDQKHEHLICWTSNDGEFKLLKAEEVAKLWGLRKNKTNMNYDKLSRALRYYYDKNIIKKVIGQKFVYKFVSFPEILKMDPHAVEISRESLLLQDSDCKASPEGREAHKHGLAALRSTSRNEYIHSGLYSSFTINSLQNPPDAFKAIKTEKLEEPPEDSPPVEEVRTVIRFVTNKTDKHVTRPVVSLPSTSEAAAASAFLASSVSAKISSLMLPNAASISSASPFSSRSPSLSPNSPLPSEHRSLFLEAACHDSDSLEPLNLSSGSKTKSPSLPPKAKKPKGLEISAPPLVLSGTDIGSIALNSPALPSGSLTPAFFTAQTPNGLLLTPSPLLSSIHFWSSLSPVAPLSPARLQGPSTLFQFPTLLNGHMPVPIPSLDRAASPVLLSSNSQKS
The method, boiled down:
as §1

SPIB, sequence (Q01892 whole entry): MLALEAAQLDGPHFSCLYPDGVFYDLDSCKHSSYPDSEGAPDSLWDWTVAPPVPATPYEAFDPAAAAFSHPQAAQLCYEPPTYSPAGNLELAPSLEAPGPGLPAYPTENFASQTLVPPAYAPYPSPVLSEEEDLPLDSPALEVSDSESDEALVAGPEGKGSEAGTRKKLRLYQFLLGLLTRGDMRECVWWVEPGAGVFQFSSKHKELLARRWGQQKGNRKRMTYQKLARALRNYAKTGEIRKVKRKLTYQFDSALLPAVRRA
ELF1, sequence (P32519 whole entry): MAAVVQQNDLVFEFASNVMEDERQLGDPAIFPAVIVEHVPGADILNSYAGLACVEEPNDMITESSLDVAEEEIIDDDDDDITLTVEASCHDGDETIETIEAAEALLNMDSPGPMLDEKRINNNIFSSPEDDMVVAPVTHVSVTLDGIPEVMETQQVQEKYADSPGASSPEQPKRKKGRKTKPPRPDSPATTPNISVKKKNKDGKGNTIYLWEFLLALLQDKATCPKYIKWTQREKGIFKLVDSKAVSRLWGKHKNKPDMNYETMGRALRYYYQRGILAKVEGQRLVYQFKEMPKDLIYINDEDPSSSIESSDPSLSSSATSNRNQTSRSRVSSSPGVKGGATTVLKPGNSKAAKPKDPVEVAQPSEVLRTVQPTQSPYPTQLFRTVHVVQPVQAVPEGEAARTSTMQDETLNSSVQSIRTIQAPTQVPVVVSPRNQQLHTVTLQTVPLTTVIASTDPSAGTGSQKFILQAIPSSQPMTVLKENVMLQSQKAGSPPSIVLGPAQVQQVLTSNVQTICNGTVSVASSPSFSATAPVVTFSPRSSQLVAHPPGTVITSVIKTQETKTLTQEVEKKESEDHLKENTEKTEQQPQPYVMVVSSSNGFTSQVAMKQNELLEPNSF

Turning to TATTGG, the binding signal with FLI1 is 1.12 fold enrichment (6-mer frequency, TF over GST control); with ELK1, 1.14 fold enrichment (6-mer frequency, TF over GST control); with GABPA it was 1.22 fold enrichment (6-mer frequency, TF over GST control); in the assay with ERG, 1.15 fold enrichment (6-mer frequency, TF over GST control); with ELF1, 1.22 fold enrichment (6-mer frequency, TF over GST control); in the assay with EHF it was 1.26 fold enrichment (6-mer frequency, TF over GST control). Also, the binding signal was 1.06 fold enrichment (6-mer frequency, TF over GST control) with SPI1; 1.24 fold enrichment (6-mer frequency, TF over GST control) in the assay with SPIB; 1.07 fold enrichment (6-mer frequency, TF over GST control) with ELK3.
For TTTGAC, the binding signal is 1.57 fold enrichment (6-mer frequency, TF over GST control) with FLI1; 1.59 fold enrichment (6-mer frequency, TF over GST control) with ELK1; 1.55 fold enrichment (6-mer frequency, TF over GST control) with GABPA; 1.45 fold enrichment (6-mer frequency, TF over GST control) with ERG; 1.4 fold enrichment (6-mer frequency, TF over GST control) with ELF1; 1.35 fold enrichment (6-mer frequency, TF over GST control) in the assay with EHF. For the same sequence, the binding signal with SPI1 was 1.34 fold enrichment (6-mer frequency, TF over GST control); with SPIB it was 1.35 fold enrichment (6-mer frequency, TF over GST control); with ELK3, 1.34 fold enrichment (6-mer frequency, TF over GST control).
With GCATTT, the binding signal with FLI1 is 1.38 fold enrichment (6-mer frequency, TF over GST control); with ELK1 it was 1.38 fold enrichment (6-mer frequency, TF over GST control); in the assay with GABPA it was 1.36 fold enrichment (6-mer frequency, TF over GST control); with ERG, 1.3 fold enrichment (6-mer frequency, TF over GST control); with ELF1 it was 1.33 fold enrichment (6-mer frequency, TF over GST control); with EHF it was 1.37 fold enrichment (6-mer frequency, TF over GST control). Also, the binding signal was 1.58 fold enrichment (6-mer frequency, TF over GST control) in the assay with SPI1; 1.38 fold enrichment (6-mer frequency, TF over GST control) with SPIB; 1.4 fold enrichment (6-mer frequency, TF over GST control) with ELK3.
ATTTGG: the binding signal is 1.44 fold enrichment (6-mer frequency, TF over GST control) in the assay with FLI1; 1.33 fold enrichment (6-mer frequency, TF over GST control) with ELK1; 1.39 fold enrichment (6-mer frequency, TF over GST control) with GABPA; 1.36 fold enrichment (6-mer frequency, TF over GST control) with ERG; 1.36 fold enrichment (6-mer frequency, TF over GST control) with ELF1; 1.35 fold enrichment (6-mer frequency, TF over GST control) with EHF. Also, the binding signal is 1.38 fold enrichment (6-mer frequency, TF over GST control) with SPI1; 1.32 fold enrichment (6-mer frequency, TF over GST control) in the assay with SPIB; 1.33 fold enrichment (6-mer frequency, TF over GST control) with ELK3.
Turning to CCCTCG, the binding signal is 1.23 fold enrichment (6-mer frequency, TF over GST control) with FLI1; 1.34 fold enrichment (6-mer frequency, TF over GST control) with ELK1; 1.38 fold enrichment (6-mer frequency, TF over GST control) in the assay with GABPA; 1.14 fold enrichment (6-mer frequency, TF over GST control) with ERG; 1.34 fold enrichment (6-mer frequency, TF over GST control) with ELF1; 1.24 fold enrichment (6-mer frequency, TF over GST control) with EHF. Also, the binding signal is 1.23 fold enrichment (6-mer frequency, TF over GST control) with SPI1; 1.34 fold enrichment (6-mer frequency, TF over GST control) in the assay with SPIB; 1.15 fold enrichment (6-mer frequency, TF over GST control) in the assay with ELK3.
Turning to CTGCAA, the binding signal was 1.29 fold enrichment (6-mer frequency, TF over GST control) in the assay with FLI1; 1.3 fold enrichment (6-mer frequency, TF over GST control) with ELK1; 1.2 fold enrichment (6-mer frequency, TF over GST control) in the assay with GABPA; 1.23 fold enrichment (6-mer frequency, TF over GST control) with ERG; 1.36 fold enrichment (6-mer frequency, TF over GST control) with ELF1; 1.2 fold enrichment (6-mer frequency, TF over GST control) with EHF. Also, the binding signal with SPI1 is 1.31 fold enrichment (6-mer frequency, TF over GST control); in the assay with SPIB it was 1.27 fold enrichment (6-mer frequency, TF over GST control); in the assay with ELK3, 1.33 fold enrichment (6-mer frequency, TF over GST control).
With ATCGAA, the binding signal was 1.11 fold enrichment (6-mer frequency, TF over GST control) in the assay with FLI1; 1.12 fold enrichment (6-mer frequency, TF over GST control) in the assay with ELK1; 1.1 fold enrichment (6-mer frequency, TF over GST control) in the assay with GABPA; 1.1 fold enrichment (6-mer frequency, TF over GST control) in the assay with ERG; 1.14 fold enrichment (6-mer frequency, TF over GST control) with ELF1; 1.16 fold enrichment (6-mer frequency, TF over GST control) with EHF. Also, the binding signal is 1.13 fold enrichment (6-mer frequency, TF over GST control) in the assay with SPI1; 1.18 fold enrichment (6-mer frequency, TF over GST control) in the assay with SPIB; 1.08 fold enrichment (6-mer frequency, TF over GST control) in the assay with ELK3.

The record behind these values is article PMC7862700, “An all-to-all approach to the identification of sequence-specific readers for epigenetic DNA modifications on cytosine”.
